Measurements from PubChem BioAssay AID588342 (National Center for Advancing Translational Sciences (NCATS), 2011).
Among all 360,000 compounds or so, about 25,000 (6.9%) were called active. About 9% were inconclusive and are not listed. Shown is part of a subset that was picked to be rich in actives. Unmarked numbers belong to inactive results. The call rests on the fitted dose curve; in most records, active means well fitted inhibition curve with a large enough effect; inconclusive means small, poorly fitted or top-dose-only effect; inactive means flat fitted curve, though single readings scatter.

These molecules were tested against Luciferin 4-monooxygenase (Photinus pyralis) (UniProt P08659) (assay: qHTS profiling assay for firefly luciferase inhibitor/activator using purifed enzyme and Km concentrations of substrates (counterscreen for miR-21 project)). Settings: purified FLuc, luminescence inhibition; series mostly up to 57.5 µM; activity change, negative = inhibition: at the top concentration.
In short: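 Purified P. pyralis luciferase (10nM final) with 10uM D-luciferin and 10uM ATP (Km levels) in 50mM Tris acetate pH 7.5, 10mM Mg acetate, 0.01% Tween-20, 0.05% BSA; qHTS 6-point titration, ~60 µM downward; luminescence read.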
Further: nearly all actives have a fitted effect of over 55% in size.
Potency means the concentration at half of the fitted maximal effect.
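Wherever activity change, negative = inhibition is given: plate controls were vehicle for no effect and reference inhibitor for full effect.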

Luciferin 4-monooxygenase (Photinus pyralis), sequence (P08659 whole entry, looked up): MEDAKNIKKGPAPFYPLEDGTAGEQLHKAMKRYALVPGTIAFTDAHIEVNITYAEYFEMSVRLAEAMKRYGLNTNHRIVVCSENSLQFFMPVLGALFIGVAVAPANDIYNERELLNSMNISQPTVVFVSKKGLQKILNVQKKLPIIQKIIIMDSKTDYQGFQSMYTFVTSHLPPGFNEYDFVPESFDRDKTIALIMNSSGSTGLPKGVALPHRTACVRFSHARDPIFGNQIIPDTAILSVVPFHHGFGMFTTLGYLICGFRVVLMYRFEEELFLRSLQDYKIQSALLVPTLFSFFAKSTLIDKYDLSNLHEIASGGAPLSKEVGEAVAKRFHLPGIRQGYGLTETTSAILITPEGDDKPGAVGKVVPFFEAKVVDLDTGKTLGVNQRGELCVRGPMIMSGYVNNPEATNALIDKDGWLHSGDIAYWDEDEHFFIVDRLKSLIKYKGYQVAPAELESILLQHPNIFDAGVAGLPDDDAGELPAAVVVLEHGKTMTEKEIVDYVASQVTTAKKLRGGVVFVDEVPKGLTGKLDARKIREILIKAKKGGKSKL

Row | Structure (SMILES) | activity change, negative = inhibition | Potency
1 | CCOCCCNC(=O)c1cn(CC)c2ccc(S(=O)(=O)N3CCc4ccccc4C3)cc2c1=O | 3.89% | 
2 | COc1cccc(-c2cc(C(=O)Nc3ccc(C)cc3)[nH]n2)c1 | -11.6% | 
3 | Cc1ccc2nc(/C(C#N)=C/c3ccccc3F)[nH]c2c1 |  | 8.49 µM (active)
4 | CCOc1ccc(CNC(=O)Cn2cc3c(n2)-c2c(oc(C(=O)N4CCCC4)c2C)CC3)cc1 | -0.775% | 
5 | Cc1ccccc1C(=O)Nc1sc2c(c1C(=O)N1CCC(C)CC1)CCCC2 | -1.02% | 
6 | O=C(COc1ccc(Cl)cc1)Nc1ccc2oc(=O)ccc2c1 | 0.477% | 
7 | Cc1ccccc1C(=O)N(Cc1ccc(N(C)C)cc1)CC1CCCO1 (stereo not drawn) | 0.652% | 
8 | CCCc1nc2ccccc2c(C(=O)OCC(=O)c2ccc3c(c2)NC(=O)CO3)c1CC | -0.523% | 
9 | O=C(NCC(c1ccc2c(c1)OCO2)N1CCN(c2ccccc2)CC1)C(=O)Nc1ccccc1F (stereo not drawn) | -9.43% | 
10 | Oc1oc(-c2ccccc2Br)nc1/C=N/c1ccccn1 |  | 7.57 µM (active)
11 | COc1ccc(CCNc2nc(-c3ccc(F)cc3)cc(C(F)(F)F)n2)cc1OC | 2.3% | 
12 | Cc1cccc(C)c1NC(=O)Nc1ccccc1-n1ccnc1 | 0.683% | 
13 | Clc1ccc(Nc2nc(-c3cccs3)cs2)nc1 |  | 1.51 µM (active)
14 | Cc1nc2sc(C(=O)c3ccccc3)c(N)c2c2c1CCCC2 |  | 10.7 µM (active)
15 | CCOc1ncccc1C(=O)Nc1ccc(S(=O)(=O)Nc2nc(C)cc(C)n2)cc1 | 7.38% | 
16 | O=Cc1ccc(OCc2cn3ccccc3n2)cc1 |  | 12 µM (active)
17 | Cc1ccc2c(CN3CCN(S(=O)(=O)c4ccccc4C(F)(F)F)CC3)cc(=O)oc2c1 | -1.82% | 
18 | Cc1cc(-c2csc(N)n2)c(C)n1-c1ccccc1 |  | 19 µM (active)
19 | CCN(CC)c1ccc(/C=N/NC(=O)c2cnccn2)c(O)c1 |  | 9.53 µM (active)
20 | Cc1ccc(Cn2cc(CCC(=O)NCc3ccc(OC(C)C)cc3)c3ccccc32)cc1 | 3.04% | 
21 | CSc1ncc(C(=O)Nc2ccc(C)cc2C)c(C)n1 | -0.488% | 
22 | COC(=O)c1sc2ncccc2c1-n1c(C)ccc1C | -2.23% | 
23 | CCOc1cc(/C=C(\C#N)C(=O)Nc2ccccc2C)ccc1OCc1cc(=O)n2nc(CC)sc2n1 | 0.577% | 
24 | CC(Oc1ccc(Cl)cc1)C(=O)OCC(=O)Nc1ncc(Cl)cc1Cl (stereo not drawn) | 4.74% | 
25 | O=C(COC(=O)c1ncc(Cl)c(Cl)c1Cl)NCc1ccccc1 | 0.856% | 
26 | Cc1cccc(OCC(=O)Nc2ccccc2F)c1 |  | 21.3 µM (active)
27 | Cc1ccc(S(=O)(=O)N(C)C)cc1NC(=O)C1Cc2ccccc2CN1C(=O)c1ccco1 (stereo not drawn) | -1.51% | 

Row | Structure (SMILES) | activity change, negative = inhibition | Potency
28 | O=C(CN1C(=O)NC2(CCCCCC2)C1=O)NCc1cccs1 | -3.93% | 
29 | CN(C)c1nc(NN)nc(Nc2ccc(F)cc2)n1 | 2.45% | 
30 | Cc1ccc(NC(=O)Cn2cnc3nc4c(cc3c2=O)CCCC4)cc1Cl | 2.34% | 
31 | CNC(=O)COC(=O)c1cc(-c2ccc(OC)cc2)nc2ccccc12 |  | 5.36 µM (active)
32 | Cc1oc2ccc(O)c(CN3CCCCC3)c2c1C(=O)Nc1cccc(C(F)(F)F)c1 | -0.279% | 
33 | COc1ccc(OC)c(NC(=O)C2CCN(S(=O)(=O)c3ccc(C)cc3)CC2)c1 | -3.03% | 
34 | CCCCCn1c(=O)[nH]c2cc(C(=O)Nc3ccc(F)cc3)ccc2c1=O | -1.87% | 
35 | O=C(CCc1nc2sc3c(c2c(=O)[nH]1)CCCC3)NCC(=O)Nc1ccccc1Br | -1.92% | 
36 | O=C(Nc1nc2ccccc2s1)c1ccc2c(c1)OCO2 |  | 0.301 µM (active)
37 | CCCOc1cccc(C(=O)NCCCNC(=O)c2cccnc2)c1 | 3.75% | 
38 | CCCc1cc(C(=O)N2CCCC(CO)(CCCc3ccccc3)C2)n(C)n1 (stereo not drawn) | -2.74% | 
39 | CC(=O)c1ccc(S(=O)(=O)NCCC(=O)N2CCN(c3ccccn3)CC2)cc1 | 1.49% | 
40 | CCOc1ccc(OCC)c(NC(=O)c2cc(C)nc3c2c(C)nn3-c2cccc(Cl)c2C)c1 | 0.474% | 
41 | O=C(CN1CCN(C(=O)C2CCCO2)CC1)Nc1c(Cl)cccc1Cl (stereo not drawn) | 1.65% | 
42 | COCCN(C(=O)c1ccco1)c1nnc(-c2ccc(OC)cc2)s1 |  | 21.3 µM (active)
43 | c1ccc(-c2csc(N3CCc4ccccc4C3)n2)cc1 |  | 12 µM (active)
44 | Cc1ccccc1OCC(=O)Nc1nnc(S(=O)(=O)N2CCCC2)s1 | -9.21% | 
45 | C/C(=N\NC(=O)Cc1ccc(Br)cc1)c1cccnc1 | -0.0582% | 
46 | CCn1nc(C(=O)NNC(=O)C2CSC3(C)CCC(=O)N23)c2ccccc2c1=O (stereo not drawn) | 2.68% | 
47 | CCCCc1nn2c(=O)cc(COC(=O)c3cccc(NC(=O)COc4ccccc4)c3)nc2s1 | -7.88% | 
48 | COc1ccc(-c2nc3ccccc3o2)cc1NC(=O)c1cc([N+](=O)[O-])ccc1N1CCOCC1 | 3.15% | 
49 | Cc1ccc(CNC(=O)CSC2=Nc3ccccc3C3=NC(C)C(=O)N23)cc1 (stereo not drawn) | -7.16% | 
50 | O=C(c1c(Cl)cccc1Cl)N1CCN(c2cccc3[nH]ccc23)CC1 | -2.83% | 
51 | COC(=O)C1=C(C)NC(=S)NC1c1ccc(OCC(=O)N2CC(C)OC(C)C2)c(OC)c1 (stereo not drawn) | 3.18% | 
52 | CCc1nnc(NC(=O)Cc2cccs2)s1 | -1.84% | 
53 | CCOC(=O)c1sc(NC(=O)c2cc(S(=O)(=O)N3CCOCC3)ccc2C)nc1C | -0.843% | 
